Source: PubChem BioAssay AID743342 (Broad Institute, 2014)
Entries with a potency or affinity are not part of this list.

Test system: Drosophila bursicon receptor LGR2 (rickets)
Assay: inhibition of bursicon-driven LGR2 cAMP signaling – cell-based, HEK293, CRE-luciferase reporter, cherry pick, dose response (AID 743342)
Details: bursicon antagonist, 4 h; series mostly up to 35 µM; activity change, negative = inhibition: at the top concentration;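 active = every replicate test run was called active, each showing a signal decrease within twice the top valid dose; inconclusive = replicate test runs disagree on the call; inactive = every test run inactive, including signal moving upward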

Activity change, negative = inhibition, inactive:
COc1ccc(S(=O)(=O)Nc2ccc3c(c2)C(=O)N([C@@H](C)CO)C[C@@H](C)[C@H](CN(C)C(=O)Nc2cccc4ccccc24)OCCCC[C@H](C)O3)cc1 -13.7%, COc1ccc(S(=O)(=O)Nc2ccc3c(c2)C(=O)N([C@H](C)CO)C[C@H](C)[C@H](CN(C)S(=O)(=O)c2ccc(F)cc2)OCCCC[C@@H](C)O3)cc1 -15.2%, COc1ccc(S(=O)(=O)Nc2ccc3c(c2)C(=O)N([C@@H](C)CO)C[C@H](C)[C@@H](CN(C)C(=O)Nc2cccc4ccccc24)OCCCC[C@H](C)O3)cc1 -15.9%, CC(C)NC(=O)Nc1ccc2c(c1)C(=O)N([C@H](C)CO)C[C@@H](C)[C@H](CN(C)S(C)(=O)=O)OCCCC[C@H](C)O2 0.859%, Cc1ccc(S(=O)(=O)Nc2ccc3c(c2)C(=O)N([C@H](C)CO)C[C@@H](C)[C@H](CN(C)S(=O)(=O)c2cccs2)OCCCC[C@@H](C)O3)cc1 -19%, Cc1noc(C)c1S(=O)(=O)Nc1ccc2c(c1)C(=O)N([C@H](C)CO)C[C@H](C)[C@H](CN(C)C(=O)Nc1ccc(F)cc1)OCCCC[C@@H](C)O2 -2.2%, C[C@@H]1CCCCO[C@H](CN(C)CC2CCCCC2)[C@H](C)CN([C@H](C)CO)C(=O)c2cc(NS(=O)(=O)c3ccccc3)ccc2O1 -12.9% [at 30 µM], C[C@H](CO)N1C[C@H](C)[C@H](CN(C)C(=O)Cc2ccccc2)OCCCC[C@H](C)Oc2ccc(NC(=O)Nc3ccc(C(F)(F)F)cc3)cc2C1=O -29.2%, C[C@@H]1CN([C@@H](C)CO)C(=O)c2cc(NS(C)(=O)=O)ccc2O[C@@H](C)CCCCO[C@@H]1CN(C)Cc1ccc(C(F)(F)F)cc1 -20%
